CYP2C19 act: human CYP2C19 activators, primary screen, biochemical, luminescence. Cytochrome P450 2C19 (Homo sapiens), P33261. recombinant CYP2C19, luciferin-H EGE luminescence; hits give high values; 0 = fully inhibited enzyme, 1 = untreated enzyme. activation factor at 5 µM. 96,000 tested, under 10 active. AID 1025, 2008;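 active = activation factor of at least 2 at 5 µM in the primary screen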
Target sequence (P33261 whole entry, looked up): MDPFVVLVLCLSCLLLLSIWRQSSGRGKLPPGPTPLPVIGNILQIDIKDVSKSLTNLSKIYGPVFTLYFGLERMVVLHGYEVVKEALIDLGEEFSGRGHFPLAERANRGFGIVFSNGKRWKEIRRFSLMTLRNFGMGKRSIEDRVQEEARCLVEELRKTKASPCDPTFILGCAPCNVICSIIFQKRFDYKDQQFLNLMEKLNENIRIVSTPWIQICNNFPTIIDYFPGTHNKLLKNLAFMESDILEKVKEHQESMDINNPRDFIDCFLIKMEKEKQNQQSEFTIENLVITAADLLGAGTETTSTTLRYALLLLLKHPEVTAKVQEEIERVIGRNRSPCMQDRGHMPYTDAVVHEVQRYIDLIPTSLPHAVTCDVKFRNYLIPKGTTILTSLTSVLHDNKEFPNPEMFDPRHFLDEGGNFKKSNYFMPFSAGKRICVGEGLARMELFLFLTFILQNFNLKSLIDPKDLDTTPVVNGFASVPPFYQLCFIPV
CYP2C9 activ: human CYP2C9 activators, primary screen, biochemical, luminescence; AID 1024, 2008; activation factor at 5 µM; recombinant CYP2C9, luciferin-H conversion; hits give high values; factor 1 = untreated enzyme, 0 = blocked; 1.4% of 96,000 active;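 active = activation factor of 2 or more for CYP2C9 at a 5 µM dose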
CYP2C9 inh: blockers of cytochrome P450 2C9 activity – biochemical, luminescence, ADME assay, primary screen. inhibition, % at 5 µM. 20% of 96,000 active. CYP2C9 Supersomes, luciferin-H conversion. P11712;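 active = blocking of liver enzyme CYP2C9 beyond about 50% at 5 µM, limit read from the data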
CYP2C19 inhib: blockers of cytochrome P450 2C19 activity – biochemical, luminescence, ADME assay, primary screen | P33261 | CYP2C19 Supersomes, luciferin-H EGE luminescence, 30 min | inhibition, % at 5 µM | 21% of 96,000 active | AID 778, 2007;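 active = CYP2C19 inhibition above a set limit at 5 µM in the primary screen, cut at about 50% in these data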
Hits are given with their value; . = inactive. Hits are enriched below; roughly 31% of the tested compounds scored in any of these assays.

SMILES	CYP2C19 act	CYP2C9 activ	CYP2C9 inh	CYP2C19 inhib
O=C(NC1CCCC1)C1c2ccccc2C(=O)N1C1CCCCC1 (stereo not drawn)	.	.	.	.
CC(c1ccccc1)C1CC(=O)N(C2CCCCC2)C1=O (stereo not drawn)	.	.	.	.
COc1cccc(C(=O)Nc2cccc(NC(C)=O)c2)c1	.	.	.	.
Cc1nnsc1NC(=O)OCC(C)(C)C	.	.	.	.
COc1cc2c(cc1OC)CN(C(=O)CCCOc1ccc(Cl)cc1Cl)CC2	.	.	56.6	.
CCOC(=O)C1=C(C)NC(=O)NC1c1ccc2c(c1)OCO2 (stereo not drawn)	.	.	.	.
Brc1ccc2c(c1)C(c1cccs1)=NNC(c1cccnc1)=N2	.	.	.	.
Cc1cc(C)cc(OC(=O)N2CCOCC2)c1	.	.	.	.
COCCn1c(C)cc(C(=O)CSc2ccc(NC(C)=O)cc2)c1C	.	.	.	93.3
CCOc1cc(-c2nc(-c3ccc(C)nc3OC)no2)cc(OCC)c1OCC	.	.	76.4	96.6
Cc1ccc(S(=O)(=O)N2CCOCC2)cc1C(=O)NCc1cccnc1	.	.	.	.
COc1ccc(Cl)cc1C(=O)Nc1ccc(S(=O)(=O)N2CCCC2)cc1	.	.	.	.
Cc1cccc2cc(CN(CC3CCCO3)C(c3nnnn3Cc3ccco3)C(C)C)c(=O)[nH]c12 (stereo not drawn)	.	.	.	.
CCOC(=O)CSC1=C(C#N)C(c2ccccc2Cl)C(C(=O)OC)C(=O)N1 (stereo not drawn)	.	.	64.6	59.3
O=C(O)CSCC(=O)NCc1ccccc1	.	.	.	.
Cc1ccc(F)cc1NC(=O)C1CCCN(c2ncccn2)C1 (stereo not drawn)	.	.	94.2	94.4
Cc1ccc(Oc2ccc(-c3nc(N)nc(N)n3)cc2)cc1C	.	.	.	.
Cc1cc(C(=O)CSc2n[nH]c(-c3ccccc3F)n2)c(C)n1Cc1cccs1	.	.	91.6	63.3
Cc1noc(C)c1COC(=O)c1ccccc1NC(=O)Cc1ccccc1	.	.	97.5	99.0
O=C(OCn1nnc2ccccc2c1=O)c1cccnc1Cl	.	.	.	58.9
CCOc1cccc2c1OC1(C)CC2NC(=O)N1c1cccc(Cl)c1 (stereo not drawn)	.	.	.	.
COc1ccc(-c2nc(C#N)c(NCc3ccccc3Cl)o2)cc1	.	.	.	.
Cc1cc(C)nc(SC(C)C(=O)Nc2ccc(S(N)(=O)=O)cc2)n1 (stereo not drawn)	.	.	.	.
c1ccc(-c2nnc(N3CCOCC3)nc2-c2ccccc2)cc1	.	.	.	.
CCc1nnc(NC(=O)CSc2nnc(C3CCCCC3)n2-c2ccccc2)s1	.	.	.	.
SMILES	CYP2C19 act	CYP2C9 activ	CYP2C9 inh	CYP2C19 inhib
Cc1nn(C)c(C)c1NC(=O)c1ccc(S(=O)(=O)N(C)C)cc1	.	.	.	.
COC(=O)c1c(NC(=O)CC2Nc3ccccc3NC2=O)sc(C)c1C (stereo not drawn)	.	.	.	.
Cc1cccc(N(CC(=O)Nc2ccc(F)cc2)S(C)(=O)=O)c1	.	.	82.4	96.4
O=C(NCc1ccco1)c1ccccc1NC(=O)C1CC(=O)N(c2ccc(Cl)cc2)C1 (stereo not drawn)	.	.	68	53
CCCCn1c(C(C)NC(=O)c2cccs2)nc2ccccc21 (stereo not drawn)	.	.	.	.
CCC1/C(=N\O)CC(c2ccco2)NC1c1ccco1 (stereo not drawn)	.	.	.	.
CC(=O)N1C(=O)C2(C(C#N)=C(N)Oc3c2c(C)nn3-c2ccccc2)c2ccccc21 (stereo not drawn)	.	.	81.4	.
O=C(CCN1C(=O)c2ccccc2C1=O)Nc1ccc(F)cc1F	.	.	.	.
O=C(NCCC1=CCCCC1)C1CCCN(c2nc3ccccc3o2)C1 (stereo not drawn)	.	.	51.1	.
CC1(C)CC(=O)C(C=Nc2ccc3[nH]ncc3c2)=C(O)C1	.	.	.	100
O=C(CNC(=O)c1ccco1)Nc1ccc(S(=O)(=O)N2CCCC2)cc1	.	.	.	.
CN1CCCN(C(=O)c2ccc(Cl)c(S(=O)(=O)N(C)c3ccccc3)c2)CC1	.	.	.	.
Cn1c(=O)cc(SCC(=O)N2CCN(Cc3ccc4c(c3)OCO4)CC2)c2ccccc21	.	.	51.7	.
Cc1cc(C)n2c(SCC(=O)Nc3ncc(C(F)(F)F)cc3Cl)nnc2n1	.	.	63	.
CCC(C(=O)NCc1ccco1)N(C(=O)CNS(=O)(=O)c1ccccc1)C1CCCCC1 (stereo not drawn)	.	.	.	71
O=C(Nc1ccncc1)c1ccc2c(c1)C(=O)N(C1CCCCC1)C2=O	.	.	92.1	75.9
Cc1ccc2c(c1)c(-c1ccccc1)nc1nncn12	.	.	.	.

Bioassay records (PubChem)
